Assay outcomes (PubChem BioAssay)
Rows were chosen to be rich in hits. Some 3.8% of all compounds tested hit in one or more screens of this group.
Yp Topo-I inh = blocks Yersinia pestis topoisomerase I activity; Y. pestis Topo-I cleavage product accumulation, plate reader; activity, % at 10 µM; 360,000 tested, 0.064% active; AID 504884; in the data active means activity above about 50%, passing the limit was not always enough
Mtb FBA inh = Mtb fructose-bisphosphate aldolase inhibition; P9WQA3; purified M. tuberculosis FBA, fluorescence read-out; inhibition, % at 1 µM; 360,000 tested, 2.3% active; AID 588726; in the data active means inhibition above about 27%;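 further: 0% = vehicle and 100% = reference inhibitor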
Target sequence (P9WQA3 whole entry, looked up): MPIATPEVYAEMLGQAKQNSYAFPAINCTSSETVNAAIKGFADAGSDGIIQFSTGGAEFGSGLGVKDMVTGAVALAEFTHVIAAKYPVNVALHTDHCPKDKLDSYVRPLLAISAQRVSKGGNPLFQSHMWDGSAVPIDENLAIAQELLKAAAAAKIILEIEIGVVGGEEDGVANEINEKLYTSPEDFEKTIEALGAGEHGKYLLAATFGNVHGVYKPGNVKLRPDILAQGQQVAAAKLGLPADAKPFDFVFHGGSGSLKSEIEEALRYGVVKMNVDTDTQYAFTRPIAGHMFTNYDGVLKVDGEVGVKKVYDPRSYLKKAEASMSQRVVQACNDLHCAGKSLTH
PrPC TRFRET = cell surface PrPC inhibition, primary TR-FRET screen; inhibition, % at 13.8 µM; TR-FRET read-out; 370,000 tested, 0.43% active; P04156; in the data active means inhibition above about 24%; further: 0% = median of the test wells and 100% = reference compound wells
GDH-TPI inh = inhibits GDH-TPI coupling enzymes, artifact for Mtb FBA screen; GDH-TPI coupled enzyme counterscreen, NADH absorbance; inhibition, % at 4.8 µM; 360,000 tested, 1.2% active; AID 588335; in the data active means inhibition above about 30%;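 further: 0% = DMSO wells and 100% = wells lacking the enzyme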
Mtb hypoxia rep = reduces hypoxia-regulated biosensor signal in M. tuberculosis; M. tuberculosis hypoxia-regulated fluorescent reporter, fluorescence; fluorescence inhibition, % (concentration not given with the values); 300,000 tested, 0.1% active; AID 1159583; in the data active means fluorescence inhibition mostly above about 23%, no sharp cut-off; inactive means mostly below about 17%
PrP 5UTR inh = inhibition of PrP 5' UTR reporter expression. inhibition, % (test concentration not listed). 340,000 tested, 0.35% active. cell-based PrP 5' UTR mRNA reporter, plate reader; in the data active means inhibition above about 52%; further: 0 = median of the neutral control wells
Numbers without * were called inactive; · = no result given; + = active, no number.

SMILES | Yp Topo-I inh | Mtb FBA inh | PrPC TRFRET | GDH-TPI inh | Mtb hypoxia rep | PrP 5UTR inh
Cc1csc(NN=Cc2ccccc2F)n1 | · | · | · | · | 17 | ·
CC1=C(C(=O)Nc2ccccc2)C(c2ccc(C)cc2)N=C(Nc2nc3ccccc3o2)N1 (stereo not drawn) | 15 | 20 | -5 | 26 | 37* | 7
COc1ccc2cc(C(=O)N/N=C/c3cc(OC)c(OC)c(OC)c3)[nH]c2c1 | 5 | 4 | 8 | 49* | · | 15
CCc1cc(=O)oc2cc(C)cc(OCC(=O)N3CCC(C(=O)NC(C)C)(c4ccccc4)CC3)c12 | 29 | 66* | 1 | 2 | 0 | 1
O=C(O)c1cnn2c(C(F)(F)F)cc(-c3ccco3)nc12 | -3 | -2 | -29 | 39* | -10 | 1
C=CCN(C(CC(C)C)C(=O)OC)S(=O)(=O)N(CC=C)C(CC(C)C)C(=O)OC (stereo not drawn) | · | · | · | · | 7 | ·
CN(C)/C=C/C(=O)c1ccc(Cl)cc1 | 6 | 2 | -6 | 48* | 3 | -28
COc1ccc2c(C)c(CC(=O)N3C[C@H]4C[C@@H](C3)c3cccc(=O)n3C4)c(=O)oc2c1C | 1 | 134* | 1 | 14 | · | -10
CN(C)c1ccc(C(=O)c2ccccc2)cc1 | 11 | -4 | 5 | 31* | 12 | -54
O=C(CCS(=O)(=O)Cc1ccccc1)N1CCN(c2ccccc2)CC1 | -2 | -4 | 7 | 2 | 9 | -5
O=c1c(-c2n[nH]c(=S)n2-c2ccccc2)cccn1Cc1cccc(Cl)c1 | 5 | -2 | 0 | 3 | 18 | -17
CC(O)C1NC(=O)c2cc([N+](=O)[O-])cc(I)c2NCCC(C(N)=O)NC(=O)CNC1=O (stereo not drawn) | · | · | · | · | 0 | ·
O=C(CN1CCN(C2CCCCC2)CC1)Nc1cccc2ccccc12 | -4 | 2 | -4 | 32* | 1 | 12
COc1ccc(S(=O)(=O)N2CCCCCC2)cc1NC(=O)CCNC(=O)c1ccccc1Cl | 17 | 3 | 6 | 11 | · | ·
CCOC(=O)c1cc2c(=O)n3cccc(C)c3nc2n(CC(C)C)c1=NC(=O)c1ccco1 | 0 | + | -31 | 13 | -3 | -12
COC(=O)C1=C(c2ccc(OC(F)(F)F)cc2)CC2CCC1N2C(=O)NCc1ccc(F)cc1 (stereo not drawn) | · | · | · | · | 5 | ·
COC(=O)C=Cc1ccccc1CN1C(CC(=O)OC)c2ccccc2S1(=O)=O (stereo not drawn) | · | · | · | · | 9 | ·
COc1ccccc1-c1c(C)oc2c(CN3CCCCC3C)c(O)ccc2c1=O (stereo not drawn) | 3 | 145* | 1 | 20 | 12 | -6
COc1ccc(C(C#N)=Cc2ccccc2OC)cc1 | 15 | 0 | 0 | 11 | · | ·
C=CCn1cc(C(=O)c2cc(Br)ccc2O)cc(C#N)c1=O | -7 | 1 | 16 | 31* | 18 | 0
CCN1C(=O)C2C(c3ccc(Cl)cc3)N3C(=O)CN(CCOC)C(=O)[C@@]3(Cc3ccccc3)C2C1=O (stereo partly drawn) | · | · | · | · | 3 | ·
O=C(NCCN1CCOCC1)c1ccc2c(c1)N(Cc1ccccc1)CCS2 | 20 | 118* | 2 | 9 | · | -20
COc1c(OC(C)=O)ccc(/C=C/c2ccc3ccccc3n2)c1[N+](=O)[O-] | -3 | -1 | -23 | 43* | -11 | -208
COc1cc(C(=O)NCC(=O)NN=Cc2ccc(OC(=O)c3ccco3)cc2)cc(OC)c1OC | · | · | · | · | -24 | ·
CC(/C=N/NC(=O)c1n[nH]c2c1CCC2)=C\c1ccccc1 | 7 | -1 | 3 | 31* | · | 38
SMILES | Yp Topo-I inh | Mtb FBA inh | PrPC TRFRET | GDH-TPI inh | Mtb hypoxia rep | PrP 5UTR inh
Cc1c(C(=O)NCCCN2CCCCC2)oc2ccc3c(c12)C(O)CC1(CCCCC1)O3 (stereo not drawn) | -4 | 18 | -13 | 15 | -2 | -9
CCOc1ccccc1-c1cc(C(=O)NN=Cc2cccnc2)c2ccccc2n1 | · | · | · | · | 14 | ·
Cc1c(O)ccc2cc(S(=O)(=O)c3ccccc3)c(=O)oc12 | 2 | + | -4 | 3 | -7 | -28
O=C1NC(c2ccccc2)=C(c2nc3ccccc3s2)C(c2ccccc2)N1 (stereo not drawn) | 41 | 0 | 2 | 34* | -7 | -13
CN1CCc2c(sc3nc(SCC(N)=O)n(-c4ccc(Cl)cc4)c(=O)c23)C1 | 6 | 10 | -10 | 32* | 9 | 7
C(=NNc1nc2ccccc2[nH]1)c1ccncc1 | · | · | · | · | 11 | ·
COc1ccc(NC(C)C(=O)NN=Cc2c(O)ccc3ccccc23)cc1 (stereo not drawn) | · | · | · | · | 15 | ·
Cc1c(CC(=O)O)c(=O)oc2cc3c(cc12)CCC(C)(C)O3 | 6 | + | 4 | 25 | 2 | -11
CCCCc1cc(=O)oc2cc(C)cc(OC(C)C(=O)O)c12 (stereo not drawn) | 0 | 134* | 2 | 12 | 0 | -30
CCCCS(=O)(=O)N1C2=NC(C(=O)OC)=C(C(=O)OC)C3N(C)c4ccc(OC)cc4[C@]23CC1C(=O)OC (stereo partly drawn) | · | · | · | · | -6 | ·
CN(C)c1cccc(C(=O)NN=Cc2ccccc2F)c1 | · | · | · | · | -5 | ·
Cc1ccc(S(=O)(=O)c2ccc([N+](=O)[O-])o2)cc1 | 7 | 0 | 82* | -8 | · | -20
CC1CN(C(C)CO)C(=O)c2cccc(NC(=O)C3CC3)c2OC1CN(C)S(=O)(=O)c1cccs1 (stereo not drawn) | · | · | · | · | 8 | ·
COc1ccc(C=NNC(=O)c2cccc(COCC(F)(F)C(F)F)c2)cc1 | · | · | · | · | 0 | ·
CCOC(=O)c1oc2nc(CC(C)C)c3c(c2c1N)CCC3 | 12 | 178* | 2 | 5 | 16 | -22
O=C(N/N=C/c1c[nH]c2ccccc12)c1cc(Br)ccc1O | -19 | 6 | 7 | 31* | · | -12
CCC(C)c1ccc2oc(-c3ccc(NC(=O)c4ncn[nH]4)cc3)nc2c1 (stereo not drawn) | 18 | 4 | 10 | 31* | -9 | -8
CCOc1ccc(-n2c(O)c(C=Nc3ccc(N4CCOCC4)cc3)c(=O)[nH]c2=O)cc1 | 6 | -1 | 3 | 32* | 2 | -5
Cc1cccn2c(=O)c3cc(C(=O)NCCN4CCOCC4)c(=N)n(CCN4CCOCC4)c3nc12 | -3 | 151* | -21 | 11 | · | 7
COc1ccc(-c2c(-c3ccc(OC)c(F)c3)c3ccccc3n2C)cc1 | 5 | 37* | 3 | 16 | -9 | -8
CSC(=C[N+](=O)[O-])Nc1ccc(C)cc1 | · | · | · | · | 8 | ·
Cc1cc(C)c(S(=O)(=O)NCCn2c(C)cc3ccccc32)c(C)c1 | 2 | 6 | 20 | 3 | 5 | -1
